Vaccinia Venus = inhibitors of vaccinia virus (Venus reporter). Vaccinia virus Venus reporter expression, fluorescence. Potency, µM (series often up to 36.5 µM), most hits filed as inhibitors. hit rate 0.46% among 330,000. AID 720580; calls by dose curve; tested in A549 cells; note: nearly all actives have a fitted effect of over 30% in size
VACV mCherry inh = vaccinia inhibition (mCherry reporter) | hit rate 0.63% among 310,000 | Vaccinia virus mCherry reporter infection, fluorescence | Potency, µM (top dose mostly 36.5 µM), usual class: inhibitors; calls by dose curve; tested in A549 cells; note: nearly all actives have a fitted effect of over 35% in size
Marburg entry inh = blocks Marburg virus binding to or entry into cells | hit rate 1.8% among 300,000 | AID 540276 | Marburg virus pseudotyped entry inhibition, cell reporter | Potency, µM (titrated, usually from 37.8 µM), most hits filed as inhibitors; calls by dose curve; tested in HEK293 cells
HCV inhibitor = blocks hepatitis C virus; Potency, µM (highest dose often 41.8 µM), hits mostly inhibitors; hit rate 3.4% among 340,000; Huh7.5.1 HCVcc-Cre infection, luciferase reporter, 44 h; active = well fitted inhibition curve with a large enough effect; inconclusive = small, poorly fitted or top-dose-only effect, or another doubt; inactive = no such curve, though single readings can be large or run the other way
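Seed cells (1,000/well) for 4 h; treat with compound and infect with HCVcc-Cre, moi about 0.5. Incubate 44 h, then detect luciferase activity.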
LASV entry inh = Lassa virus entry inhibition | Lassa virus pseudotype entry inhibition, cell reporter | Potency, µM (highest dose often 37.9 µM), actives largely listed as inhibitors | hit rate 1.2% among 300,000; calls by dose curve; tested in HEK293 cells; note: nearly all actives have a fitted effect of over 50% in size
A number is an active result; – = inactive; ? = inconclusive; · = not tested or not shown; [ ] = remark or other dose. A selection: hits, their analogues and other compounds. The true share with any hit is near 4.6%.

SMILES	Vaccinia Venus	VACV mCherry inh	Marburg entry inh	HCV inhibitor	LASV entry inh
COc1cc(OC)c(OC)cc1/C=C/c1nc2ccccc2o1	–	–	·	·	·
O=C(NCCN1Cc2ccccc2OC(c2ccccc2F)C1)c1cncs1 (stereo not drawn)	–	–	·	·	·
Cc1cc(C)n(C(=O)/C(C#N)=N/Nc2cc(Cl)cc(Cl)c2)n1	?	?	·	10µM	·
COc1ccc(-c2[nH]ncc2/C=C(/C#N)C(=O)NC2CCCCC2)cc1	–	–	?	13µM	?
COc1ccccc1Nc1nc(-c2sc(NC(=O)C(C)(C)C)nc2C)cs1	–	?	·	2.5µM	·
CC(C)C[C@H]1CN=C(Nc2ccccc2)N1CC1CCCC1	–	–	·	–	·
S=c1[nH]nc(-c2ccccc2)n1/N=C/c1ccc(-c2ccccc2Cl)o1	–	?	0.71µM	–	0.82µM
COCCNC(=O)c1cccc(OC2CCN(Cc3ccc(OC(F)F)cc3)CC2)c1	–	–	–	7.1µM	–
Cc1c(C(=O)NCC(c2ccco2)N2CCCC2)sc2ccccc12 (stereo not drawn)	–	–	11µM	–	–
Cc1ccc(N(Cc2ccccc2)C(=O)c2ccc(C)c(S(=O)(=O)N3CCOCC3)c2)cc1	·	·	·	32µM	·
CCCOC(=O)c1ccc(Nc2nc3ccccc3nc2-n2nc(C)cc2C)cc1	–	–	–	·	–
CC(=O)N1CCN(c2csc3ccc(F)cc3c2=O)CC1	–	–	·	·	–
CCN(C(=O)CSc1nnc(-c2cc3occc3n2C)n1-c1ccccc1C)c1ccccc1	–	–	·	·	?
Fc1cccc(Cl)c1Cn1nnc2c(NCc3ccccn3)ncnc21	–	–	–	–	–
CN(C)c1ccc(/C=C/[N+](=O)[O-])cc1	–	–	–	–	–
CN(C)c1ccc(C(=C2C=CC(=[N+](C)C)C=C2)c2ccc(N(C)C)cc2)cc1	10µM	–	·	·	·
O=C(Nc1nc2cc3c(cc2s1)OCO3)C1=COCCO1	–	?	0.651µM	?	?
C=CCN(CC=C)c1cnn(-c2nc3ccccc3[nH]2)c(=O)c1Cl	·	·	?	–	–
CN1N=C(C(C)(C)C)CC1=O	–	–	22µM	–	–
N/C(CCN1CCCCC1)=N\O	·	·	–	·	·
O=C(C1CCCN(S(=O)(=O)c2ccc(Br)cc2)C1)N1CCN(Cc2ccccc2)CC1 (stereo not drawn)	?	?	?	11.2µM	?
CCSc1nnc(-c2cccc(S(=O)(=O)N(CC)CC)c2)n1Cc1ccccc1	·	·	15µM	–	23µM
NC(=O)CC(NC(=O)Cc1ccc(Br)cc1)c1ccc(N2CCC(Br)CC2)c([N+](=O)[O-])c1 (stereo not drawn)	?	–	·	–	·
CCC1CCCCN1C(=O)c1cc(COc2ccc(-n3cncn3)cc2)on1 (stereo not drawn)	–	–	–	32µM	–
Cc1cccc(N(Cc2ccccc2)C(=O)c2cc(S(=O)(=O)N3CCOCC3)ccc2Cl)c1	–	–	13µM	?	?
SMILES	Vaccinia Venus	VACV mCherry inh	Marburg entry inh	HCV inhibitor	LASV entry inh
O=C(Cc1ccc([N+](=O)[O-])cc1)N/N=C/c1ccc([N+](=O)[O-])o1	11µM	10µM	·	14µM	·
Cc1ccc(/C=C2/SC(=S)N(CCCC(=O)Nc3ccc(O)cc3)C2=O)cc1	?	?	?	–	?
CC1(C(=O)N/N=C/c2ccc([N+](=O)[O-])o2)CC1(Br)Br (stereo not drawn)	6.3µM	?	?	?	13µM
CCn1c(=O)n(CC)c2cc(N3CCCC3)c(NC(=O)c3cccc(C)c3)cc21	–	?	?	13µM	?
Cc1ccccc1Nc1c(-c2cccc(N(C)C)c2)nc2ccc(Br)cn12	–	–	–	·	–
CCN(CC)CCNC(=O)c1ccc(NC(=O)C2CCN(c3ncnc4sc(C)c(C)c34)CC2)cc1	·	·	·	13µM	·
CCOc1ccccc1OCC(=O)Nc1cccc(S(=O)(=O)N2CCCCCC2)c1	–	–	?	?	?
O=S1(=O)C=C(Sc2nc3ccccc3s2)c2ccccc21	?	14µM	3.7µM	5µM	?
CCN(CC)S(=O)(=O)c1ccc2oc(SCC3CN=C(c4ccc(OC)cc4)S3)nc2c1 (stereo not drawn)	·	·	–	11µM	?
COc1ccc(NC(=O)c2ccc(-n3nc(C)cc3C)cc2)cc1OC	–	·	–	7.1µM	–
COc1cccc(N2CCN(C(=O)c3cnn(-c4ccc(C)cc4C)c3C3CCN(C(=O)OC(C)(C)C)CC3)CC2)c1	–	–	·	·	1.1µM
COc1ccc(NC(=O)CC2C(=O)N(C)C(=S)N2Cc2ccc3c(c2)OCO3)cc1 (stereo not drawn)	–	–	11µM	–	–
COc1cc(-c2cc(C)c3c(OC)ccc(OC)c3n2)cc2c1OCCN(Cc1cn(C)nc1C)C2	–	–	·	·	·
Cc1c(NC(=O)c2cc(-n3cnnc3)ccc2Cl)cccc1-c1nc2ccccc2s1	–	–	?	?	–
CCCCOc1cccc(C(=O)Nc2ccccc2N2CCCC2)c1	–	–	–	13µM	–
CSc1ccn(CC2CCC(Cl)CC2)c(=O)n1 (stereo not drawn)	·	·	–	·	·
CC(=O)COc1nc2c(c(-c3ccco3)c1C#N)CCc1ccccc1-2	–[7.34 µM]	–[7.34 µM]	–	11µM	?
COc1ccc(OC)c2sc(N(CCCN(C)C)C(=O)CCS(=O)(=O)c3ccccc3)nc12	?	?	?	?	–
CC1Oc2cc3c(-c4c(O)cc(O)c5c(O)c6c(cc45)OC(C)C(C)C6=O)c(O)cc(O)c3c(O)c2C(=O)C1C (stereo not drawn)	4µM	?	·	?	·
Cc1cc(C(F)(F)F)nn1CC(=O)NC[C@H]1CCCO1	·	·	–	·	·
COC(=O)c1ccccc1NCc1cc(=O)oc2cc(O)c(O)cc12	?	7.1µM	?	–	?
Cc1c(CCOC(=O)C23CC4(C)CC(C)(CC(C)(C4)C2)C3)sc[n+]1CC(=O)c1ccccc1	?	?	?	–	–
Oc1ccc(Nc2nc(NCC3CCCO3)c3ccccc3n2)cc1 (stereo not drawn)	·	·	?	–	?
COc1ccc(/C=C/CN2CCCC(C(=O)c3ccc(OC)c(F)c3)C2)cc1 (stereo not drawn)	–	–	10µM	?	·
COc1ccc(COCC(O)CN2CCC(C(N)=O)CC2)cc1OC (stereo not drawn)	–	–	–	–	–
SMILES	Vaccinia Venus	VACV mCherry inh	Marburg entry inh	HCV inhibitor	LASV entry inh
Cc1ccc(S(=O)(=O)N2CCC(N3CCN(Cc4ccccc4)C(=O)C3=O)CC2)cc1C	–	?	·	·	–
O=C(Nc1ccncc1)c1ccc2c(c1)OCCO2	–	·	–	?	–
CCOc1ccc(C(=O)Nc2cc(-c3cn4cccnc4n3)ccc2C)cc1OCC	–	–	·	·	–
Cc1nc(NCCc2ccc(S(N)(=O)=O)cc2)c2c(C)c(C)sc2n1	?	?	?	1µM	?
Cc1ccccc1[N+](=O)[O-]	–	–	·	–	·
C[C@]1(C(=O)CSc2nc3ccccc3[nH]2)CCC(=O)O1	·	·	–	·	·

Bioassay records as filed in PubChem.
